Test results as given in PubChem BioAssay AID1159580 (chemical genetic matrix, 2015).
Where “and” joins values, the source holds several entries; their conditions need not be identical. Identical values can stand only once. Screen size: about 5,500 compounds; about 2,000 (36%) were called active. Roughly 18% stayed inconclusive and do not appear here. Rule as the data show it: active = normalized growth mostly below about 0.91 (no sharp cut-off); inconclusive = no clear call, values can overlap the other calls; inactive = mostly above about 0.92. The list shows a part of the results.

Assay: chemical genetic growth profiling, strain panel (AID 1159580);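 also: tested at 20 µM; growth read once vehicle control cultures reached saturation at 30 °C; 1 = growth at the plate median or of vehicle wells; lower values mean less growth of the strain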
Details: S. cerevisiae deletion strains, growth OD

Measured: normalized growth

COc1ccc2c(c1)OC/C(=C/c1ccc(OC)c(OC)c1)C2=O
active: locus YAL026C, strain drs2, stronger effect = lower value 0.891 | locus YBR009C, strain hhf1, stronger effect = lower value 0.803 | locus YBR023C, strain chs3, stronger effect = lower value 0.882 | locus YBR231C, strain swc5, stronger effect = lower value 0.88 | locus YCL011C, strain gbp2, stronger effect = lower value 0.905 | locus YCL016C, strain dcc1, stronger effect = lower value 0.856 | locus YCL061C, strain MRC1, stronger effect = lower value 0.887 | locus YCL069W, strain vba3, stronger effect = lower value 0.873 | locus YDR137W, strain rgp1, stronger effect = lower value 0.682 | locus YDR162C, strain NBP2, stronger effect = lower value 0.833 | locus YDR318W, strain mcm21, stronger effect = lower value 0.894 | locus YDR335W, strain msn5, stronger effect = lower value 0.899 | locus YDR392W, strain spt3, stronger effect = lower value 0.212 | locus YDR502C, strain sam2, stronger effect = lower value 0.893 | locus YEL003W, strain gim4, stronger effect = lower value 0.893 | locus YEL061C, strain CIN8 (second series), stronger effect = lower value 0.863 | locus YEL061C, strain CIN8, stronger effect = lower value 0.911 | locus YER155C, strain BEM2 (second series), stronger effect = lower value 0.625 | locus YGL086W, strain mad1, stronger effect = lower value 0.9 | locus YGL240W, strain doc1, stronger effect = lower value 0.852 | locus YGL253W, strain hxk2, stronger effect = lower value 0.764 | locus YHR129C, strain ARP1, stronger effect = lower value 0.867 | locus YHR142W, strain chs7, stronger effect = lower value 0.668 | locus YIL066C, strain RNR3, stronger effect = lower value 0.832 | locus YJL095W, strain BCK1 (second series), stronger effect = lower value 0.864 | locus YJL164C, strain tpk1, stronger effect = lower value 0.852 | locus YJL166W, strain qcr8, stronger effect = lower value 0.756 | locus YKL160W, strain elf1, stronger effect = lower value 0.758 | locus YKR001C, strain vps1, stronger effect = lower value 0.861 | locus YLL001W, strain dnm1, stronger effect = lower value 0.845 | locus YLR027C, strain aat2, stronger effect = lower value 0.914 | locus YLR221C, strain rsa3, stronger effect = lower value 0.886 | locus YLR262C, strain YPT6 (second series), stronger effect = lower value 0.682 | locus YLR268W, strain sec22, stronger effect = lower value 0.852 | locus YLR320W, strain mms22, stronger effect = lower value 0.71 | locus YLR330W, strain CHS5, stronger effect = lower value 0.838 | locus YLR418C, strain cdc73, stronger effect = lower value 0.621 | locus YMR058W, strain fet3, stronger effect = lower value 0.87 | locus YMR205C, strain PFK2, stronger effect = lower value 0.68 | locus YNL071W, strain lat1, stronger effect = lower value 0.38 | locus YNL307C, strain MCK1, stronger effect = lower value 0.412 | locus YOR083W, strain WHI5, stronger effect = lower value 0.852 | locus YOR106W, strain vam3, stronger effect = lower value 0.842 | locus YOR184W, strain ser1, stronger effect = lower value 0.805 | locus YOR270C, strain vph1, stronger effect = lower value 0.686 | locus YOR290C, strain snf2, stronger effect = lower value 0.813 | locus YPL051W, strain arl3, stronger effect = lower value 0.852 | locus YPL078C, strain atp4, stronger effect = lower value 0.793 | locus YPL106C, strain sse1, stronger effect = lower value 0.841 | locus YPL240C, strain hsp82, stronger effect = lower value 0.87 | locus YPR163C, strain tif3, stronger effect = lower value 0.726
inactive: locus YAL013W, strain DEP1, stronger effect = lower value 1.01 | locus YAL021C, strain ccr4, stronger effect = lower value 0.997 | locus YAL030W, strain snc1, stronger effect = lower value 0.986 | locus YBL061C, strain skt5, stronger effect = lower value 1 | locus YBR021W, strain FUR4, stronger effect = lower value 0.873 | locus YBR171W, strain sec66, stronger effect = lower value 0.978 | locus YBR229C, strain ROT2, stronger effect = lower value 0.981 | locus YBR279W, strain paf1, stronger effect = lower value 0.946 | locus YCL029C, strain bik1, stronger effect = lower value 0.943 | locus YCR088W, strain abp1, stronger effect = lower value 0.98 | locus YDL005C, strain med2, stronger effect = lower value 1.02 | locus YDL035C, strain GPR1, stronger effect = lower value 0.978 | locus YDL040C, strain nat1, stronger effect = lower value 0.974 | locus YDL074C, strain BRE1, stronger effect = lower value 0.928 | locus YDL101C, strain DUN1, stronger effect = lower value 0.95 | locus YDL185W, strain tfp1, stronger effect = lower value 0.987 | locus YDL192W, strain arf1, stronger effect = lower value 0.944 | locus YDR001C, strain nth1, stronger effect = lower value 0.983 | locus YDR069C, strain doa4, stronger effect = lower value 1.01 | locus YDR101C, strain arx1, stronger effect = lower value 0.963 | locus YDR159W, strain sac3, stronger effect = lower value 0.874 | locus YDR195W, strain ref2 1.1 | locus YDR297W, strain sur2, stronger effect = lower value 0.943 | locus YDR334W, strain swr1, stronger effect = lower value 0.974 | locus YDR388W, stronger effect = lower value 0.958 | locus YEL037C, strain rad23, stronger effect = lower value 0.984 | locus YER015W, strain faa2, stronger effect = lower value 0.936 | locus YER016W, strain bim1, stronger effect = lower value 1.03 | locus YER110C, stronger effect = lower value 0.945 | locus YER111C, strain swi4, stronger effect = lower value 1.01 | locus YER155C, strain BEM2, stronger effect = lower value 0.962 | locus YER167W, strain BCK2, stronger effect = lower value 0.947 | locus YFR010W, strain ubp6, stronger effect = lower value 0.986 | locus YGL078C, strain dbp3, stronger effect = lower value 0.976 | locus YGL167C, strain pmr1, stronger effect = lower value 1.06 | locus YGL173C, strain kem1, stronger effect = lower value 0.984 | locus YGL227W, strain vid30, stronger effect = lower value 0.986 | locus YGL248W, strain PDE1, stronger effect = lower value 0.916 | locus YGR135W, strain pre9, stronger effect = lower value 0.914 | locus YGR252W, strain gcn5, stronger effect = lower value 0.799 | locus YHR013C, strain ard1, stronger effect = lower value 0.862 | locus YHR027C, strain rpn1, stronger effect = lower value 0.979 | locus YHR079C, strain IRE1 (second series), stronger effect = lower value 0.979 | locus YHR079C, strain IRE1, stronger effect = lower value 0.952 | locus YHR094C, strain hxt1, stronger effect = lower value 0.969 | locus YHR200W, strain rpn10, stronger effect = lower value 0.969 | locus YIL073C, strain SPO22, stronger effect = lower value 0.833 | locus YIL125W, strain kgd1, stronger effect = lower value 0.973 | locus YIR030C, strain dcg1, stronger effect = lower value 0.978 | locus YJL092W, strain hpr5, stronger effect = lower value 0.97 | locus YJL115W, strain asf1, stronger effect = lower value 0.98 | locus YJL129C, strain trk1, stronger effect = lower value 0.929 | locus YJL134W, strain LCB3, stronger effect = lower value 0.996 | locus YJL154C, strain vps35, stronger effect = lower value 0.993 | locus YJL168C, strain set2, stronger effect = lower value 0.965 | locus YJL187C, strain SWE1 (second series), stronger effect = lower value 0.937 | locus YJL187C, strain SWE1, stronger effect = lower value 0.973 | locus YJR043C, strain POL32, stronger effect = lower value 0.915 | locus YJR066W, strain TOR1, stronger effect = lower value 0.903 | locus YJR075W, strain HOC1, stronger effect = lower value 0.955 | locus YKL009W, strain mrt4, stronger effect = lower value 0.973 | locus YKL068W, stronger effect = lower value 1.02 | locus YKL085W, strain MDH1 (second series), stronger effect = lower value 0.98 | locus YKL085W, strain MDH1, stronger effect = lower value 0.98 | locus YKL190W, strain CNB1, stronger effect = lower value 0.982 | locus YKR026C, strain gcn3, stronger effect = lower value 0.984 | locus YKR091W, strain srl3, stronger effect = lower value 0.979 | locus YLL026W, stronger effect = lower value 0.979 | locus YLL041C, strain sdh2, stronger effect = lower value 1.01 | locus YLR039C, strain RIC1, stronger effect = lower value 0.727 | locus YLR058C, strain SHM2, stronger effect = lower value 0.949 | locus YLR102C, strain apc9, stronger effect = lower value 0.974 | locus YLR113W, strain HOG1, stronger effect = lower value 0.933 | locus YLR258W, strain gsy2, stronger effect = lower value 0.915 | locus YLR262C, strain YPT6, stronger effect = lower value 0.805 | locus YLR342W, strain FKS1 (second series), stronger effect = lower value 0.809 | locus YLR342W, strain FKS1, stronger effect = lower value 0.92 | locus YLR357W, strain rsc2, stronger effect = lower value 0.985 | locus YLR370C, strain arc18, stronger effect = lower value 0.962 | locus YLR371W, strain rom2, stronger effect = lower value 0.951 | locus YLR384C, strain iki3, stronger effect = lower value 1 | locus YML016C, strain PPZ1, stronger effect = lower value 0.989 | locus YML032C, strain rad52, stronger effect = lower value 0.955 | locus YML120C, strain ndi1, stronger effect = lower value 0.979 | locus YML124C, strain tub3, stronger effect = lower value 0.982 | locus YMR078C, strain ctf18, stronger effect = lower value 0.981 | locus YMR125W, strain sto1, stronger effect = lower value 0.966 | locus YMR129W, stronger effect = lower value 0.996 | locus YMR223W, strain ubp8, stronger effect = lower value 0.941 | locus YMR231W, strain pep5, stronger effect = lower value 0.984 | locus YMR307W, strain GAS1, stronger effect = lower value 0.955 | locus YNL067W, strain RPL9B, stronger effect = lower value 0.931 | locus YNL128W, strain TEP1, stronger effect = lower value 0.96 | locus YNL183C, strain NPR1, stronger effect = lower value 0.9 | locus YNL209W, strain ssb2, stronger effect = lower value 0.967 | locus YNL233W, strain BNI4, stronger effect = lower value 0.873 | locus YNL248C, strain rpa49, stronger effect = lower value 0.935 | locus YNL250W, strain rad50, stronger effect = lower value 0.98 | locus YNL271C, strain bni1, stronger effect = lower value 0.971 | locus YNL298W, strain CLA4, stronger effect = lower value 0.93 | locus YNL322C, strain KRE1 (second series), stronger effect = lower value 0.98 | locus YNR049C, strain mso1, stronger effect = lower value 0.978 | locus YNR052C, strain pop2, stronger effect = lower value 0.964 | locus YOL006C, strain TOP1, stronger effect = lower value 0.724 | locus YOL012C, strain htz1 0.627 | locus YOL147C, strain pex11, stronger effect = lower value 0.956 | locus YOR001W, strain rrp6, stronger effect = lower value 0.955 | locus YOR061W, strain CKA2, stronger effect = lower value 0.979 | locus YOR069W, strain VPS5, stronger effect = lower value 1 | locus YOR070C, strain gyp1, stronger effect = lower value 0.929 | locus YOR080W, strain dia2, stronger effect = lower value 0.986 | locus YOR136W, strain idh2, stronger effect = lower value 0.967 | locus YOR144C, strain elg1, stronger effect = lower value 0.976 | locus YOR231W, strain MKK1, stronger effect = lower value 0.921 | locus YOR265W, strain rbl2, stronger effect = lower value 0.954 | locus YOR316C, strain cot1, stronger effect = lower value 0.967 | locus YPL241C, strain CIN2, stronger effect = lower value 0.994 | locus YPL256C, strain CLN2, stronger effect = lower value 0.972 | locus YPR119W, strain clb2, stronger effect = lower value 0.994 | locus YPR141C, strain kar3, stronger effect = lower value 0.996 | locus YPR167C, strain met16, stronger effect = lower value 0.952 | strain wtn01, stronger effect = lower value 0.936
0.838 (active) and 0.944 (inactive): locus YHR030C, strain SLT2, stronger effect = lower value
0.733 (active) and 0.959 (inactive): locus YJL095W, strain BCK1, stronger effect = lower value
